Laboratory results: PubChem BioAssay (NCATS)
Results filed as inconclusive are left out. Activity calls are given as the source filed them. Calls follow the shape of the dose curve; as a rule, active = well fitted curve in the direction sought with a large enough effect in the signal ratio, with a control signal flat (not every such curve was filed as active); inconclusive = small, poorly fitted or top-dose-only effect, or effect the other way, or a change in a side signal; inactive = no such curve, though single readings can be large or run the other way; the % refers to the signal ratio.

Target: Peroxisome proliferator-activated receptor gamma (Homo sapiens) (UniProt P37231)
Sequence (P37231 whole entry, looked up): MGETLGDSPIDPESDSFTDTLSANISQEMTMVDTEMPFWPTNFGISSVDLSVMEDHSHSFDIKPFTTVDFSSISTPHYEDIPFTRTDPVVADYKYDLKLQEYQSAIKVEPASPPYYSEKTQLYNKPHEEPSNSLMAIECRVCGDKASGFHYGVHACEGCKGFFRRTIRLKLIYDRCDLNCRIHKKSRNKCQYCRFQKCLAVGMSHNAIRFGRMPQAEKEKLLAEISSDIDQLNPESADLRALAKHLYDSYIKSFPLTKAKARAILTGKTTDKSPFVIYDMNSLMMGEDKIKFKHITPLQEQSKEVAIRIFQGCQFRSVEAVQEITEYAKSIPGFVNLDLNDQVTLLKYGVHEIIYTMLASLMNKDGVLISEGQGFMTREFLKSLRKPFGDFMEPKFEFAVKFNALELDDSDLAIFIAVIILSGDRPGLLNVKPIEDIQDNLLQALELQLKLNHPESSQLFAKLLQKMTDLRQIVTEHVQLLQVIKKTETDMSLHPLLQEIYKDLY
Assay: qHTS assay for small molecule agonists of peroxisome proliferator-activated receptor gamma signaling (AID 588536)
Conditions: HEK293 PPARg-UAS-bla, beta-lactamase ratio, 16 h, percent of rosiglitazone response, DMSO as zero; series mostly up to 76.7 µM
Text: NIH Chemical Genomics Center [NCGC] U.S. Environmental Protection Agency [EPA] National Institutes of Environmental Health Sciences [NIEHS] National Toxicology Program [NTP] NCGC Assay Overview The Peroxisome proliferator-activated receptors (PPARs) are lipid-activated transcription factors of the nuclear receptor superfamily with three distinct subtypes namely PPAR alpha, PPAR delta (also called PPAR beta) and PPAR gamma. All these subtypes heterodimerizes with Retinoid X receptor (RXR) and these heterodimers regulate transcription of various genes. PPAR-gamma (glitazone receptor) agonists have been used in the treatment of type 2 diabetes and dyslipidaemia. It is involved in the regulation of glucose and lipid metabolism. PPAR-gamma activates certain genes like Paraoxonase 1 which is responsible for hydrolyzing organophosphates. PPAR-gamma agonists may also be therapeutically important in the treatment of coronary artery disease, obesity and cancer and atherosclerosis.
NCGC Assay Protocol Summary Using a beta-lactamase reporter-gene under control of Peroxisome Proliferator-Activated-gamma (PPAR-gamma) response element, a cell-based assay [GeneBLAzer PPAR-gamma-UAS-bla assay developed by Invitrogen] was used to measure PPAR-gamma ligands signaling. GeneBLAzer PPAR-gamma-UAS-bla-HEK293 cells were used with assay medium containing 1% charcoal/dextran treated FBS. The assay was performed in clear bottom black Greiner 1536-well plates. Rosiglitazone was used in the screen as the positive control. Library compounds were measured for their ability to stimulate the reporter gene activity. Compounds were screened in a titration series in 1536-well format. The fluorescence intensity (405 nm excitation, 460/530 nm emission) was measured using an EnVision plate reader. Data was normalized relative to Rosiglitazone control (2 uM, 100%), and DMSO only wells (basal, 0%). Concentration-response titration points for each compound were fitted to the Hill equation yielding concentrations of half-maximal stimulation (EC50) and maximal response (efficacy) values. qHTS protocol for PPAR-gamma beta-lactamase assay in agonist mode [Step] [Parameter] [Value] [Description] 1. Reagent; 6 uL; 3000 cells/well 2. Incubation; 37 C for 6 - 6.5 hrs 3. Compounds; 23 nL; 0.59 nM to 92 uM 4. Controls (Rosiglitazone); 23 nL, - One column with dose response, start 19 uM, 1:3 dilutions in duplicates - Final concentrations of 2 uM and 0.5 uM in two columns 5. Incubation; 37 C for 16 hrs 6. Detection reagent; 1 uL of CCF4-dye 7. Incubation; RT for 2 hrs 8. Detection; Fluorescence; Envision plate reader

| Compound | outcome |
| --- | --- |
| c1ccc2c(c1)Nc1ccccc1S2 | inactive |
| C[C@]12CCC(=O)C(O)=C1CC[C@@H]1[C@@H]2CC[C@]2(C)C(=O)CC[C@@H]12 | inactive |
| Oc1ccc(Cl)cc1Cc1ccccc1 | inactive |
| Oc1cccc2cccnc12 | inactive |
| Oc1ccccc1-c1ccccc1 | inactive |
| NCC(O)c1ccc(O)cc1 (stereo not given) | inactive |
| CCOP(=S)(OCC)Oc1cc(C)nc(C(C)C)n1 | inactive |
| Oc1cc(Cl)ccc1Oc1ccc(Cl)cc1Cl | inactive |
| CCCC(C)(COC(N)=O)COC(=O)NC(C)C (stereo not given) | inactive |
| OCCOc1ccccc1 | inactive |
